This is a sample that favours compounds with a hit; in the whole collection about 1.5% have one here.
mIDH1 inhibitor: blocks human mutant IDH1 R132H enzyme | Potency, µM (titrated, usually from 76.6 µM), for inactives: at the highest dose activity change, negative = inhibition, hits mostly inhibitors | O75874 | AID 602179 | IDH1-R132H enzyme, NADPH consumption, diaphorase/resazurin fluorescence | actives 0.093% (n = 390,000); further: potency means the concentration at half of the fitted maximal effect; on the % scale 0 is the no-effect control and ±100 the full control effect; nearly all actives have a fitted effect of over 65% in size
Target sequence (O75874 whole entry R132H, stated change not applied): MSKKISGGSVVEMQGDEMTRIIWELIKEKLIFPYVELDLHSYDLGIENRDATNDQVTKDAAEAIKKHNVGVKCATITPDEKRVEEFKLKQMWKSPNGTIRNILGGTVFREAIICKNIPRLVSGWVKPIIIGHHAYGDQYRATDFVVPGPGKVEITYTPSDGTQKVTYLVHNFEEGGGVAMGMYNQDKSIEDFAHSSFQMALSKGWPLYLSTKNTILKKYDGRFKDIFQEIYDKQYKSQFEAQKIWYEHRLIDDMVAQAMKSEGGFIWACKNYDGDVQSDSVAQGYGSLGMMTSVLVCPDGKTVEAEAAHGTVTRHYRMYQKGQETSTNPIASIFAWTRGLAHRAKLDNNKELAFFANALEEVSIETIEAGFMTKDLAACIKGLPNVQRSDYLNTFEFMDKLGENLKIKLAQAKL
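IDH1-R132H (0.5 ug/mL) preincubated 30 min with compound, then NADPH (0.016 mM) and alpha-KG (2 mM) added; 80 min at RT, pH 7.5. Remaining NADPH coupled via diaphorase/resazurin to fluorescence (540/590 nm); concentration-response curves normalized to no-enzyme control.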
gsp ag: activates gsp, the McCune-Albright syndrome mutation. AID 624287. actives 0.13% (n = 340,000). gsp mutant cells, cAMP HTRF, 30 min. Potency, µM (highest dose often 76.9 µM), inactives show at the highest dose activation (cAMP increase), usual class: activators; active means well fitted activation curve with a large enough effect; inconclusive means small, poorly fitted or top-dose-only effect, or another doubt; inactive means no such curve, though single readings can be large or run the other way; cell line not stated here;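 further: phosphodiesterase inhibitor Ro 20-1724 added with compounds to block cAMP breakdown; potency means the concentration at half of the fitted maximal effect; nearly all actives have a fitted effect of over 60% in size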
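Cells in DMEM/10% FBS with G418 were pretreated with compounds in DMSO plus […] (300 uM stock) for 30 min at 37C. cAMP was measured by HTRF (cAMP-d2 plus anti-cAMP antibody-K) after 30 min at room temperature.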
IL2 activator: activates IL-2 in a cell-based reporter assay; IL-2 activation reporter assay, cell-based qHTS; stimulated with anti-CD3/CD4/CD28 beads; in transgenic mouse T cells; activation, % (series mostly up to about 46 µM); actives 0.065% (n = 360,000); AID 652025; in the data active means activation above about 50%; inconclusive means mostly about 30% to 49%; further: 0% is about no effect
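Unstimulated transgenic mouse T cells preincubated 60 min with compound, then stimulated with anti-CD3/anti-CD4-coated beads plus anti-CD28 for 18 h at 37 degrees C. IL-2 response read as EGFP and DsRed fluorescence by plate cytometry.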
gsp antag: antagonizes gsp, the McCune-Albright syndrome mutation | actives 0.4% (n = 340,000) | gsp-mutant cells, cAMP HTRF, 30 min | Potency, µM (series often up to 76.9 µM), for inactives: at the highest dose activity change, negative = inhibition, usual class: inhibitors; calls by dose curve; cell line not stated here;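 further: intracellular cAMP measured with PDE inhibitor Ro 20-1724 present during compound exposure; potency means the concentration at half of the fitted maximal effect; on the % scale 0 is the no-effect control and ±100 the full control effect; nearly all actives have a fitted effect of over 65% in size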
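Cells, 2000/well, grown 16–24 h in DMEM 10% FBS with 0.5 mg/ml G418, then compounds plus […] (300 uM addition stock), 30 min at 37C. cAMP read by HTRF (cAMP-d2 and anti-cAMP antibody-K in lysis buffer) after 30 min RT.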
BRCA1 expr act: BRCA1 expression activation; MCF7-BRCA1-FFLuc reporter, luminescence, 48 h; response scale: scaled: vehicle 0%, 10 µM genistein 100%; Potency, µM (top dose mostly 46.1 µM), inactives show at the highest dose activation, hits mostly activators; actives 1.1% (n = 380,000); AID 624202; further: potency means the concentration at half of the fitted maximal effect; nearly all actives have a fitted effect of over 80% in size
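Reporter cells (MCF7, BRCA1 promoter-firefly luciferase) received library compounds across a concentration series for 48 h. End-point luminescence was measured and concentration-effect curves derived after normalization.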
* marks the source's active call; other numbers are inactive results; ? = inconclusive; . = not tested or not shown; [ ] = another dose, or the depositor's remark. Unless noted, the call rests on the fitted dose curve; in most records, active means well fitted curve in the direction sought with a large enough effect; inconclusive means small, poorly fitted or top-dose-only effect, or another doubt; inactive means no such curve, though single readings can be large; an effect the other way counts as inactive or inconclusive.

SMILES	mIDH1 inhibitor	gsp ag	IL2 activator	gsp antag	BRCA1 expr act
Cc1sc2ncn(/N=C/c3cn(-c4ccccc4)nc3-c3ccccc3)c(=O)c2c1C	.	.	.	.	5%
Clc1ccc(C=NN2CCCCCC2)cc1Cl	11%	-46%	-3	-7%	8.9µM*
Nc1nonc1-n1nnc(C(=O)N/N=C/c2cccnc2)c1CSc1ccccc1	-8%	-81%	-4	-22%	-13%
CCCCCCn1c2c(c(=N)c3c1CCC3)CCC2	-4%	16%	-1	35µM*	?
CCOC(=O)c1sc(N/N=C/c2cccc(C)c2)nc1C	6%	-9%	-3	-13%	2.8µM*
CC(=O)c1ccc(NC(=O)Nc2ccc3c(c2)N(C)C(=O)CS3)cc1	-3%	?	0	35µM*	6%
COc1cccc(C(c2sc3nc(-c4ccco4)nn3c2O)N2CCC3(CC2)OCCO3)c1 (configuration not stated)	18%	.	.	.	.
COc1ccc(-c2cc(C(F)(F)F)nc(SCC(=O)Nc3ccc(C(C)=O)cc3)n2)cc1	0%	.	.	.	-26%
CC(=O)Oc1ccc(C(=O)Nc2ccc(C3(C#N)CCCC3)cc2)cc1	8%	?	0	0%	10µM*
CCOC(=O)N1CCN(/[N+]([O-])=N/OCOC)CC1	.	.	.	.	0%
NC(=O)C1CCN(c2nc(-c3ccc(Br)cc3)cs2)CC1	5%	-8%[15.4 µM]	-3	-12%	1.8µM*
CCc1cc2c(N=Nc3c(O)[nH]c4ccccc34)ncnc2s1	2%	-1%	68*	8%	-52%
Cc1ccc2nc(N/C(=N/S(=O)(=O)c3ccc(F)cc3)c3ccccc3)sc2c1	-4%	3%	0	25µM*	43%
COc1ccccc1N=Cc1c(C)c(C#N)c2[nH]c3ccccc3n2c1=O	10%	-8%[15.4 µM]	126*	-28%	12%
CCOC(=O)c1cccc(NC(=O)c2cc3sccc3n2C)c1	10%	-2%	-3	35µM*	1%
O=C(CSc1n[nH]c(=O)n1C1CC1)Nc1cc(Cl)ccc1Oc1ccccc1	11%	-3%	-4	35µM*	-78%
CC(C)(Cc1ccccc1)/[N+]([O-])=C\c1ccc(C(F)(F)F)cc1	0%	.	0	3%	-1%
CCOC(=O)C1=C(O)/C(=C/c2ccc(OCC(=O)O)c(OCC)c2)SC1=Nc1ccc(C)cc1	?	-51%	-4	?	0%
CCCC1C2CN(C(C)=O)CC=C2C(C#N)=C(N)C1(C#N)C#N (configuration not stated)	-8%	2%	-3	15%	-14%
O=C(CSc1n[nH]c(-c2ccccc2F)n1)Nc1cc(F)ccc1F	-8%	-5%	0	-8%	26%
Fc1ccc(/C=N/Nc2nc3ccccc3[nH]2)cc1F	2%	29%	0	-10%	84%
O=C(Nc1ccccc1)c1cc2ccccc2o1	23%	-57%	-2	6%	104%
Clc1ccc(N/N=C/c2ccncc2)cc1Cl	1%	-24%	-2	3%	7.1µM*
O=C(CN1C(=O)c2cccc3cccc(c23)C1=O)NCCCO	-5%	14µM*	0	2%	8%
COc1ccccc1NNC(=O)c1cc(C(C)(C)C)nn1Cc1ccccc1	-6%	43%	0	-12%	10µM*
SMILES	mIDH1 inhibitor	gsp ag	IL2 activator	gsp antag	BRCA1 expr act
Nc1nc(-c2ccc([N+](=O)[O-])cc2)cs1	8%	3%	-1	-1%	74%
Cc1ccc(NC(=O)CCCc2ccccc2)nc1	-15%	22%	-5	6%	11µM*
C/C(N)=C(/C#N)C(=O)CSc1nnc(Nc2cccc(C)c2C)s1	-2%	1%	-1	-1%	11µM*
COc1ccc(OC)c(-n2c3c(cc(-c4nc(-c5ccc(Cl)cc5)cs4)c2=O)C(=O)CC(C)(C)C3)c1	1.3µM*	.	.	.	.
CCOC(=O)c1cnc(-c2ccccc2)nc1N	2%	28%	7	-7%	4µM*
ICC[n+]1csc2ccccc21	.	.	.	.	-5%
Cc1ccc(S(=O)(=O)Nc2ccccc2C(N)=O)cc1	-4%	24%	8	9%	4%
O=C1C(=O)N(CCN2CCOCC2)C(c2ccccc2)/C1=C(\O)c1ccc2c(c1)OCCO2 (configuration not stated)	8%	?	-1	21%	5%
Fc1ccc(N/N=C/c2ccncc2)c(F)c1	1%	6%	-1	10%	14µM*
Cc1cc(NCCCN)nc(-c2ccccc2O)n1	4%	-10%	0	-4%	3.5µM*
O=C(Cc1ccc(Cl)c(Cl)c1)OCC(=O)c1ccc[nH]1	28%	-46%	-4	22%	-18%
COc1cc(C2C(C(=O)c3ccco3)=C(O)C(=O)N2CCc2ccccc2)ccc1O (configuration not stated)	9%	20%	-1	-22%	-11%
O=C(CSc1ncccn1)NC(=O)Nc1ccc2c(c1)OCCO2	3%	-15%	0	?	13µM*
CC(OC(=O)/C(C#N)=C/c1ccc(N(C)C)cc1)C(=O)N(C)c1ccccc1 (configuration not stated)	1%	-34%	0	25µM*	-18%
CCN(CC)c1ncnc2c1ncn2[C@H]1CN(C2CCCC2)C[C@@H](CO)O1	.	.	-1	.	13%
Cc1c(C(=O)c2ccccc2)oc2ccc3ccccc3c12	6%	9%[15.4 µM]	-1	-4%	10µM*
COc1ccc(CC(=O)Nc2cccc(-c3nnc(-c4ccc(C)cc4)o3)c2)cc1OC	-2%	13%	-4	?	-94%
Cn1c(SCc2ccccc2F)nc2cccnc21	12%	-29%	1	6%	6.3µM*
O=C(Nc1ccc(N2CCCCCC2)cc1)c1ccccc1Cl	7%	?	0	5%	?
CC(C)n1nnnc1SCC(=O)N1N=C(c2cccs2)CC1c1cccs1 (configuration not stated)	0%	-1%	-5	-10%	13µM*
CNc1nc(C)c(C(=O)OCC(=O)OC)s1	0%	-3%	-3	3%	3%
Cc1ccc(-c2n[nH]c(Cc3ccccc3)n2)cc1	-4%	?	-1	-2%	5.6µM*
Cc1cc(C)nc(SCc2cc(=O)c(OC(=O)c3ccc(Cl)c([N+](=O)[O-])c3)co2)n1	4%	-38%	0	35µM*	-60%
Cc1ccc(S(=O)(=O)NC(=O)C2(C)CCN2C(=O)CC2CCCC2)nc1 (configuration not stated)	.	.	0	.	22%
Cn1cccc1C(=O)C(=O)Nc1ccc(Cl)cc1	-1%	6%	-1	8%	4.5µM*
O=C(Cn1cc(C(=O)C2CC2)c2ccccc21)NCc1ccccc1	1%	-54%	0	-20%	13µM*
COc1ccc2c(CN(C)Cc3ccccc3)cc(=O)oc2c1	.	.	0	.	5µM*
